PubChem BioAssay AID1903 (Southern Research Specialized Biocontainment Screening …, 2009)
Among all 310,000 compounds or so, about 1,200 (0.39%) were called active. No rule for the calls is given here. These entries were drawn from the full list. Entries with a potency or affinity are not part of this list.

target: Large T antigen (Simian virus 40) (UniProt P03070); assay: SV40 large T antigen inhibitors, biochemical (AID 1903); conditions: SV40 large T antigen ATPase/helicase inhibition assay; at 20 µM; active compounds read high
Sequence (P03070 whole entry, looked up): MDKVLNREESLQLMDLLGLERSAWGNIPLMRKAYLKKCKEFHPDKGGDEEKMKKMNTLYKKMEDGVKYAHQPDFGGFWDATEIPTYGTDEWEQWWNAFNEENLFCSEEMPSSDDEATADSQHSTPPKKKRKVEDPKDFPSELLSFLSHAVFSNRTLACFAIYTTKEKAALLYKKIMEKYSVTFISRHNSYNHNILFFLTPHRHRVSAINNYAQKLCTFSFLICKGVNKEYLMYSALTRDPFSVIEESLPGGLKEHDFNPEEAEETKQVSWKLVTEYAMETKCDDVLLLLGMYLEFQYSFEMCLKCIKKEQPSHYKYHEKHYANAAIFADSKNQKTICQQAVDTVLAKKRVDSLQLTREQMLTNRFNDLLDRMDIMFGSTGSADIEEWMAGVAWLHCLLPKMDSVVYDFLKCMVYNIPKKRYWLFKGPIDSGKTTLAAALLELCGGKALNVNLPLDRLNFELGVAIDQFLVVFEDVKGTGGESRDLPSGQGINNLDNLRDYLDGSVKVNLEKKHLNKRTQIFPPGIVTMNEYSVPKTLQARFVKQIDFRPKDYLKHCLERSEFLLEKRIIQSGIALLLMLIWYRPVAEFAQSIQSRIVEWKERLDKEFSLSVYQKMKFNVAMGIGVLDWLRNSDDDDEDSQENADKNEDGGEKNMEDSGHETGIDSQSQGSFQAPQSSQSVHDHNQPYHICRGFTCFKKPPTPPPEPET

inhibition, inactive:
COc1ccc(-n2cnnc2SCCC#N)cc1 2.92%
CCOc1cc(CNc2ccc3c(c2)OCCO3)cc(Br)c1OCC(N)=O 32.4%
COc1cc(CNCCCN2CCOCC2)ccc1OCC(=O)NC(C)(C)C -1.04%
COc1cc(CNc2ccc(N3CCOCC3)c(C(=O)O)c2)ccc1OCC(N)=O 14%
CCOc1cc(CNc2ccc(N3CCCCC3)cc2)cc(Br)c1OCC(=O)NC(C)(C)C 19.5%
COc1cc(CNC(C)(C)C)ccc1OCC(=O)NC(C)(C)C 12.2%
COc1cc(CNCCN2CCOCC2)ccc1OCC(=O)NC(C)(C)C 3.18%
O=C(c1cc2ccccc2o1)n1nnc2ccccc21 3.13%
CC(C)(C)NS(=O)(=O)c1cc(C(=O)Nc2sccc2C#N)ccc1Cl 8.52%
COc1cc(NC(=O)C2CCCN(S(=O)(=O)c3ccc4c(c3)oc(=O)n4C)C2)cc(OC)c1 (stereo unspecified) 1.24%
O=C(O)CSCC(=O)N1CCN(c2nc3cc(Cl)ccc3s2)CC1 8.15%
C=CCNC(=O)c1ccccc1NS(=O)(=O)c1ccccc1 4.06%
CCN(CC)CCNC(=O)c1cn(-c2ccccc2)nc1-c1cccs1 12.7%
Nc1nc(-c2ccc(-n3nncc3-c3ccco3)cc2)cs1 13.1%
c1coc(-c2nc3ccccc3nc2-c2ccco2)c1 50.2%
c1ccc(-c2nc(-c3ccco3)cs2)nc1 23.7%
c1coc(-c2nnc(-c3ccco3)nn2)c1 63.8%
COc1ccc(-c2csc(C)n2)cc1OC 2.09%
COc1ccc(-c2csc(C)n2)cc1 13.6%
Oc1ccccc1-c1csc(-c2ccccc2)n1 6.78%
COc1ccc(-c2csc(C)n2)cc1Br 10.3%
Cc1nc(-c2ccccc2)cs1 12.6%
COc1ccc(-c2csc(-c3ccc(O)cc3)n2)cc1 21%
O=C1Nc2ccc(Br)cc2C1(O)c1ccc(F)cc1 (stereo unspecified) 5.56%
COc1ccc(F)cc1C(=O)C1CCCN(Cc2c(C)n(C)n(-c3ccccc3)c2=O)C1 (stereo unspecified) 25.2%
COc1ccc(C(=O)NC2CCCCC2)cc1S(=O)(=O)N1CCOCC1 1.05%
CC(OC(=O)c1cccc(Cl)c1)C(=O)NC1CCCCC1C (stereo unspecified) 27.1%
Nc1nnc(SCC(=O)N2CCCCC2)s1 -7.45%
COc1ccc(-n2nc3cc(C)c(N)cc3n2)cc1Cl -6.4%
O=C(CN(Cc1ccccc1)C(=O)c1csnn1)NCc1ccccc1 7.5%
Cc1nc2ccc(NC(=O)c3ccc([N+](=O)[O-])cc3[N+](=O)[O-])cc2s1 8.68%
Cc1nc2ccc(NC(=O)c3ccc(Cl)c([N+](=O)[O-])c3)cc2s1 6.3%
COc1ccccc1C(NC(C)=O)c1cc(Cl)c2cccnc2c1O (stereo unspecified) 3.72%
CCOc1ccc(C(Nc2cccnc2)c2cc(Cl)c3cccnc3c2O)cc1 (stereo unspecified) 15.7%
CCOC(=O)C1(Cc2ccccc2C)CCCN(S(=O)(=O)CC)C1 (stereo unspecified) 6.84%
Cc1cc(C)c(C)c(S(=O)(=O)Nc2ccc(O)cc2)c1C 30.2%
Cc1cc(C)c(S(=O)(=O)Nc2ccc(O)cc2)cc1C 48.1%
Cc1ccc(C)c(S(=O)(=O)Nc2ccc(C(N)=O)cc2)c1 20.6%
Cc1cc(C)c(S(=O)(=O)Nc2ccc(O)cc2)c(C)c1 29.1%
COCCOc1cc(N(CC(=O)N(C)C)S(=O)(=O)c2ccccc2)c(Cl)cc1Cl -5.2%
Cc1cc(C)c2c(=O)[nH]n(C3CCOC(C)(C)C3)c2n1 (stereo unspecified) 13.4%
O=C(Nc1ccccc1C(=O)Nc1nnc(C(F)(F)F)s1)c1ccccc1Cl 10.1%
CNC(=O)c1cc(S(=O)(=O)NCc2ccncc2)ccc1OC 11.8%
COc1ccccc1S(=O)(=O)CC(O)COc1ccc(F)cc1Cl (stereo unspecified) 4.29%
COc1ccc(/C=C/C(=O)C2CC2)cc1COc1c(C)cccc1C 7.52%
COC(=O)CC1SC(=O)NC1=Nc1ccc(OC)cc1 (stereo unspecified) 3.46%
COC(=O)CC1SC(=O)NC1=Nc1ccc(C)cc1 (stereo unspecified) 0.63%
Cc1cc(S(=O)(=O)NCc2ccccc2)ccc1OCC(=O)NCc1cccnc1 8.52%
O=C(COc1ccccc1Br)Nc1ccc2c(c1)OCCCO2 8.78%
COc1ccc(N2C(=O)CC(Sc3n[nH]c(-c4ccc(C)cc4)n3)C2=O)cc1 (stereo unspecified) 28.9%
CCOc1ccc(N2C(=O)CC(Sc3n[nH]c(-c4ccccc4)n3)C2=O)cc1 (stereo unspecified) 33.8%
Cc1nc2ccccc2n1CC(=O)NCCN1CCOCC1 21.1%
CCCCn1c(N)c(N(CCOC)C(=O)COC(=O)CSc2cc(C)c3ccccc3n2)c(=O)[nH]c1=O 11.3%
Oc1ccccc1Nc1nc(NCC2CCCO2)c2ccccc2n1 (stereo unspecified) 31.9%
OCCNc1nc(Nc2ccc(Br)cc2)nc2ccccc12 2.29%
OCCNc1nc(Nc2ccccc2)nc2ccccc12 1.4%
c1ccc(Nc2nc(NCC3CCCO3)c3ccccc3n2)cc1 (stereo unspecified) 5.53%
CC(C)CSc1nc2ccccc2[nH]1 4.9%
CC(NC(=O)c1cccnc1)C(=O)N1CCCCC1 (stereo unspecified) 11.9%
CC1CC1c1ccc(/C=C(\C#N)C(=O)Nc2ccccc2Cl)o1 (stereo unspecified) 19.3%
O=C(Cn1c(O)c(/C=C2\C=Nc3ccc(Br)cc32)sc1=O)N1CCCC1 2.37%
O=C(Nc1ccccc1F)c1ccc(CN2CCc3ccccc3C2)cc1 -1.04%
CC(C)c1cccc(C(C)C)c1NC(=O)CN1C(=O)NC2(CCCC2)C1=O 1.52%
CCC(C)(C)n1nnnc1C(c1ccc2ncccc2c1)N1CCCCCC1 (stereo unspecified) 3.78%
CC(C)(C)n1nnnc1C(c1ccncc1)N1CCCCCC1 (stereo unspecified) 17.8%
c1ccc(C(c2nnnn2C2CCCC2)N2CCCCCC2)nc1 (stereo unspecified) 4.88%
c1ccc(C(c2ccccc2)N2CCN(C(c3ccccn3)c3nnnn3C3CCCC3)CC2)cc1 (stereo unspecified) -0.29%
c1ccc(C(c2nnnn2C2CCCC2)N2CCN(c3ccccc3)CC2)cc1 (stereo unspecified) 11.2%
c1cc(C(c2nnnn2C2CCCC2)N2CCOCC2)ccn1 (stereo unspecified) 4.22%
CCC(C)(C)n1nnnc1C(c1ccc2ncccc2c1)N1CCN(c2nc3ccccc3s2)CC1 (stereo unspecified) 9.88%
CC(C)(C)n1nnnc1C(c1cccnc1)N1CCN(c2ccccc2)CC1 (stereo unspecified) 3.3%
